Measured values as given in PubChem BioAssay AID1159580 (chemical genetic matrix, 2015).
Hit rate of the full screen: of about 5,500 compounds, about 2,000 (36%) were called active. Another 18% or so got no clear call; they are omitted. No stated cut-off is given here; in the data, active means normalized growth mostly below about 0.91 (no sharp cut-off); inconclusive means no clear call, values can overlap the other calls; inactive means mostly above about 0.92. The list shows a part of the results.

Assay: chemical genetic growth profiling, strain panel (AID 1159580);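 further: tested at 20 µM; growth read once vehicle control cultures reached saturation at 30 °C; 1 = growth at the plate median or of vehicle wells; lower values mean less growth of the strain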
Settings: S. cerevisiae deletion strains, growth OD
[1] = locus YDL101C, strain DUN1, hits give low values
[2] = locus YDR150W, strain NUM1, hits give low values
[3] = locus YGR078C, strain PAC10, hits give low values
[4] = locus YHR030C, strain SLT2, hits give low values
[5] = locus YJR075W, strain HOC1, hits give low values
[6] = locus YPL241C, strain CIN2, hits give low values
[7] = locus YAR019C, strain CDC15, hits give low values
[8] = locus YBL105C, strain PKC1, hits give low values
[9] = locus YBR135W, strain CKS1, hits give low values
[10] = locus YBR136W, strain MEC1, hits give low values
[11] = locus YBR160W, strain CDC28, hits give low values
[12] = locus YDL017W, strain CDC7, hits give low values
[13] = locus YDL028C, strain MPS1, hits give low values
[14] = locus YDL108W, strain KIN28, hits give low values
[15] = locus YDL132W, strain cdc53, hits give low values
[16] = locus YDL214C, strain PRR2, hits give low values
[17] = locus YDR052C, strain DBF4, hits give low values
[18] = locus YDR054C, strain cdc34, hits give low values
[19] = locus YDR226W, strain ADK1, hits give low values
[20] = locus YDR477W, strain SNF1, hits give low values
[21] = locus YER123W, strain YCK3, hits give low values
[22] = locus YER133W, strain GLC7, hits give low values
[23] = locus YFL009W, strain cdc4, hits give low values
[24] = locus YFL029C, strain CAK1, hits give low values
[25] = locus YFR003C, strain YPI1, hits give low values
[26] = locus YFR019W, strain FAB1, hits give low values
[27] = locus YFR028C, strain CDC14, hits give low values
[28] = locus YGR040W, strain KSS1, hits give low values
[29] = locus YGR052W, strain FMP48, hits give low values
[30] = locus YGR092W, strain DBF2, hits give low values
[31] = locus YHR079C, strain IRE1, hits give low values
[32] = locus YHR082C, strain KSP1, hits give low values
[33] = locus YHR205W, strain SCH9, hits give low values
[34] = locus YIL147C, strain SLN1, hits give low values
[35] = locus YJL095W, strain BCK1, hits give low values
[36] = locus YJR016C, strain ILV3, hits give low values
[37] = locus YJR066W, strain TOR1 (second series), hits give low values
[38] = locus YJR066W, strain TOR1, hits give low values
[39] = locus YKL048C, strain ELM1, hits give low values
[40] = locus YKL101W, strain HSL1, hits give low values
[41] = locus YKL193C, strain SDS22, hits give low values
[42] = locus YKL203C, strain TOR2, hits give low values
[43] = locus YLR113W, strain HOG1, hits give low values
[44] = locus YML070W, strain DAK1, hits give low values
[45] = locus YMR001C, strain CDC5, hits give low values
[46] = locus YMR205C, strain PFK2 (second series), hits give low values
[47] = locus YMR277W, strain FCP1, hits give low values
[48] = locus YNL006W, strain LST8, hits give low values
[49] = locus YNL020C, strain ARK1, hits give low values
[50] = locus YNL161W, strain CBK1, hits give low values
[51] = locus YNL183C, strain NPR1, hits give low values
[52] = locus YNL207W, strain RIO2, hits give low values
[53] = locus YNL222W, strain SSU72, hits give low values
[54] = locus YNL307C, strain MCK1 (second series), hits give low values
[55] = locus YOL078W, strain AVO1, hits give low values
[56] = locus YOL136C, strain PFK27, hits give low values
[57] = locus YOR061W, strain CKA2, hits give low values
[58] = locus YOR119C, strain RIO1, hits give low values
[59] = locus YOR231W, strain MKK1, hits give low values
[60] = locus YOR329C, strain SCD5, hits give low values
[61] = locus YPL031C, strain PHO85, hits give low values
[62] = locus YPL153C, strain RAD53, hits give low values
[63] = locus YPL204W, strain HRR25, hits give low values
[64] = locus YPL209C, strain IPL1, hits give low values
[65] = locus YPL256C, strain CLN2, hits give low values
[66] = locus YPR025C, strain CCL1, hits give low values
[67] = locus YPR106W, strain ISR1, hits give low values
[68] = locus YPR111W, strain DBF20, hits give low values
[69] = strain NNK1, hits give low values
[70] = strain TSCII, hits give low values

Measured: normalized growth

CC(C)(O)C#Cc1ccc(/C=N\O)cc1
inactive: locus YAL013W, strain DEP1, hits give low values 1.01 | locus YBR229C, strain ROT2, hits give low values 0.996 | [1] 0.99 | locus YDL134C, strain PPH21, hits give low values 0.981 | [2] 0.938 | locus YEL061C, strain CIN8, hits give low values 0.984 | [3] 1.03 | [4] 1 | locus YHR087W, strain rtc3, hits give low values 0.988 | locus YJR043C, strain POL32, hits give low values 1.02 | [5] 0.992 | locus YKL190W, strain CNB1, hits give low values 1 | locus YLR039C, strain RIC1, hits give low values 0.991 | locus YLR058C, strain SHM2 (second series), hits give low values 1.01 | locus YLR085C, strain ARP6, hits give low values 0.939 | locus YLR262C, strain YPT6, hits give low values 0.968 | locus YML094W, strain GIM5, hits give low values 0.975 | locus YMR219W, strain ESC1, hits give low values 0.987 | locus YMR263W, strain SAP30, hits give low values 0.962 | locus YNL128W, strain TEP1, hits give low values 0.998 | locus YNL153C, strain GIM3, hits give low values 1 | locus YNL298W, strain CLA4 (second series), hits give low values 0.977 | locus YNL322C, strain KRE1, hits give low values 0.992 | locus YNR030W, strain Alg12, hits give low values 1 | locus YPL055C, strain LGE1, hits give low values 0.936 | [6] 0.959 | locus YPR135W, strain CTF4, hits give low values 0.994

CC(C)(O)C#Cc1ccc(/C=N\Nc2ccccc2)cc1
inactive: [7] 0.966 | [8] 0.963 | [9] 0.952 | [10] 0.954 | [11] 0.954 | [12] 0.961 | [13] 0.952 | [1] 0.954 | [14] 0.965 | [15] 0.949 | [16] 0.822 | [17] 0.955 | [18] 0.957 | [19] 0.968 | [20] 0.767 | [22] 0.799 | [23] 0.948 | [24] 0.957 | [25] 0.957 | [27] 0.965 | [28] 0.784 | [29] 0.716 | [31] 0.585 | [32] 0.795 | [33] 0.88 | [34] 0.954 | locus YJL128C, strain PBS2, hits give low values 0.995 | [36] 0.948 | [38] 0.644 | [40] 0.78 | [41] 0.954 | [42] 0.831 | locus YLR133W, strain CKI1, hits give low values 0.798 | [45] 0.96 | [46] 0.872 | [47] 0.963 | [48] 0.954 | [49] 0.811 | [50] 0.954 | [51] 0.735 | [52] 0.958 | [53] 0.953 | [55] 0.952 | [58] 0.799 | [60] 0.955 | [61] 0.686 | [64] 0.959 | [66] 0.948 | [67] 0.974 | [68] 0.968 | [69] 0.979 | [70] 0.951
active: [21] 0.569 | [26] 0.589 | [30] 0.13 | [4] 0.507 | [35] 0.497 | [37] 0.557 | [39] 0.756 | [43] 0.718 | [44] 0.556 | [54] 0.41 | [56] 0.614 | [57] 0.366 | [59] 0.551 | [62] 0.565 | [63] 0.602 | [65] 0.766

CC(C)(O)C#Cc1ccc(/C=N\Nc2c(Cl)cc(Cl)cc2Cl)cc1
inactive: [7] 0.982 | [8] 0.982 | [9] 0.962 | [10] 0.979 | [11] 0.969 | [12] 0.982 | [13] 0.973 | [1] 0.986 | [14] 0.968 | [15] 0.969 | [16] 0.881 | [17] 0.978 | [18] 0.963 | [19] 0.978 | [20] 0.773 | [21] 0.86 | [22] 0.862 | [23] 0.975 | [24] 0.973 | [25] 0.978 | [26] 0.848 | [27] 0.976 | [28] 0.833 | [29] 0.769 | [30] 0.746 | [31] 0.668 | [33] 0.832 | [34] 0.973 | locus YJL157C, strain FAR1, hits give low values 0.886 | [36] 0.973 | [37] 0.86 | [38] 0.728 | [39] 0.93 | locus YKL067W, strain YNK1, hits give low values 0.893 | [40] 0.765 | [41] 0.974 | [42] 0.838 | [44] 0.707 | [45] 0.974 | [46] 0.925 | [47] 0.971 | [48] 0.984 | [49] 0.758 | [50] 0.98 | [51] 0.728 | [52] 0.981 | [53] 0.979 | [54] 0.768 | [55] 0.978 | [56] 0.904 | [57] 0.73 | [58] 1.03 | [59] 0.708 | [60] 0.983 | [61] 0.709 | [62] 0.85 | [63] 0.839 | [64] 0.979 | [66] 0.972 | [67] 0.977 | [68] 0.962 | [69] 0.972 | [70] 0.977
active: [4] 0.354 | [32] 0.591 | [35] 0.341 | [43] 0.574 | [65] 0.766

CN(C)CCCO[C@@H]1[C@H]2OC(C)(C)O[C@H]2O[C@@H]1C(O)CO (stereo not given in full)
inactive: locus YAL040C, strain CLN3, hits give low values 1 | locus YCL061C, strain MRC1 (second series), hits give low values 1 | [2] 1 | locus YDR363W, strain ESC2, hits give low values 1 | locus YER002W, strain NOP16, hits give low values 1.02 | [3] 1.01 | [5] 1.01 | locus YNL175C, strain NOP13, hits give low values 1.01 | locus YNL197C, strain WHI3, hits give low values 1.03 | locus YNL224C, strain SQS1, hits give low values 1 | locus YOR083W, strain WHI5 (second series), hits give low values 1.01 | [6] 1.01
